Out of some 68,000 compounds screened, about 2,700 (4%) showed an effect of 50% or more. Many of the other results were omitted from the sample, so strong results are more common in it than they were.

The subject of the test is Plasmodium berghei. The test is described as follows: Screen against P. berghei liver stage (PbLuc), transformed with Luciferase, at 2uM. The class given is functional, HepG2. As to conditions: tested at 2 uM.
With `Cc1noc(C)c1CCC(=O)N1CCn2cccc2C1C` (stereo not drawn), the INHIBITION came out at -39.01%.

Consider `N#Cc1ccc(OC2CCN(C(=O)c3ccccc3Cl)CC2)nc1`, for which the INHIBITION was 54.47%. Regarding `CCc1ccc(CC)c(NCc2cnc(N3CCOCC3)nc2)c1`, the INHIBITION was -64.63%. As for `CC1CCN(Cc2cnc(S(=O)(=O)CC3CC3)n2CC2CCCO2)CC1` (stereo not drawn), the INHIBITION turned out to be -14.32%. For `CN(C)S(=O)(=O)N1CCCCCC1c1cc(-c2ccc(F)cc2)no1` (stereo not drawn), the INHIBITION was 6.64%.

On to `COC(=O)C(C)(C)NC(=O)C1CC(=O)N(C2CC2)C1` (stereo not drawn), for which the INHIBITION is given as 5.15%. Take `O=C(NCc1cccnc1N1CCCCC1)c1ccc2cc[nH]c2c1`: the INHIBITION was 15.75%. Regarding `CN(CCCOc1ccccc1Cl)C(=O)CN1CCCCCC1=O`, the INHIBITION is given as 50.42%. The same measure for `CN(C)c1ccc(CN2CCN(c3ccc(C#N)cc3)C(=O)C2)cn1`: -13.81%; for `CCOCC(=O)N1C[C@@H]2CC[C@H]1CN(C(=O)c1ccncc1)C2`: -3.87%; for `Cc1cc(C)cc(OCC(=O)N2CCC2)c1`: 16.8%. `O=C(NCc1cccc(F)c1)NCC(O)c1cccc(F)c1` (stereo not drawn): the INHIBITION was determined as -70.27%. The same measure for `CCCS(=O)(=O)N1CCN(c2ccc3nnc(CC)n3n2)CC1`: 8.76%.

On to `Cc1ocnc1C(=O)N1CC[C@@H](O)[C@@H](O)[C@H](N2CCC(F)(F)CC2)C1`, for which the INHIBITION is on record as 7.4%. Consider `O=C(CC1CCCCC1)N1CCOCC1CO` (stereo not drawn), for which the INHIBITION worked out at 18.81%.

In the case of `CNC(=O)CC1CCN(C(=O)NCc2coc3ccccc23)CC1`, the INHIBITION is listed as 53.81%.

In the case of `Cn1cc(CN2CCC(c3ncc(Cl)cc3S(C)(=O)=O)CC2)cn1`, the INHIBITION is 22.95%. With `Cc1nc(-c2ccccc2C)n(CC(=O)NC(C)C2CC2)n1` (stereo not drawn), the INHIBITION was 12.66%. As for `CN1CCCCC1CCC(=O)NCCCn1ncc2ccccc21` (stereo not drawn), the INHIBITION was found to be 28.19%. `CCc1ccc(C(COC)NC(=O)c2ccc(C(N)=O)cc2)o1` (stereo not drawn): the INHIBITION was 15.56%. The same measure for `CN(C)C(=O)COC[C@@H]1CC[C@H]2[C@H](CCN2c2ccccn2)O1`: -3.69%; for `Nc1no[n+]([O-])c1C(=O)NCc1ccco1`: 84.12%; for `O=C1COC2(CCN(Cc3cccs3)CC2)CN1c1cncnc1`: 25.58%. The figure for `O=c1ccc2c(n1Cc1ccncc1)CCN(Cc1ccoc1)CC2` is 50.91%; for `Cc1cccc(COC[C@H]2CC[C@H]3[C@H](CCN3C(=O)CC3CC3)O2)n1` it is 9.79%. The figure for `NC(=O)c1cc(C2CCCN(Cc3ccc4c(c3)OCCO4)C2)n[nH]1` (stereo not drawn) is -16.03%. For `Cc1cnc(CN(Cc2ccc(C#N)cc2F)C2CCN(C)C2)o1` (stereo not drawn), the INHIBITION amounted to 60.84%.

With `CC(c1cccnc1)N(C)Cc1ccccn1` (stereo not drawn), the INHIBITION was -18.23%. The same measure for `COc1ccc(F)cc1-c1ccccc1CC1(C(=O)O)CCOCC1`: 53.95%; for `Cc1ccccc1-c1cc(C(=O)NCCN2CCCS2(=O)=O)[nH]n1`: 36.65%; for `CCCN(CC)C(=O)c1cc(Cn2c(C)nc3ccccc32)[nH]n1`: 38.75%. In the case of `CC1CN(CC(=O)Nc2nncs2)CCN1Cc1nccn1C` (stereo not drawn), the INHIBITION is -11.91%.

Consider `Cc1cc(C)n(C2CN(CC(O)c3ccc(F)cc3)C2)n1` (stereo not drawn), for which the INHIBITION is recorded as -26.11%. The figure for `CC(=O)N1N=C(c2ccco2)OC1C(=O)NCCc1ccc(F)cc1` (stereo not drawn) is 58.6%; for `CNc1ncc(CN2CCC(CCc3ccccc3)CC2)cn1` it is 49.87%.

Take `Cc1nn(C)c(C)c1NC(=O)CN1CCc2c(nc(C(C)C)n2C)C1`: the INHIBITION was determined as -31.89%.

For the compound `CCS(=O)(=O)N1CCc2ccc(NC(=O)Nc3cccc(C)c3)cc21`, the INHIBITION stood at 80.54%. Regarding `CN(Cc1ccc(F)cc1)CC1(O)CCN(C(=O)c2cccs2)C1` (stereo not drawn), the INHIBITION is on record as -27.04%. Turning to `Cc1cccc(N2CCN(C(=O)NC(C)c3nncn3C)CC2)c1C` (stereo not drawn), the INHIBITION is on record as 38.76%. For `C1CC(c2nnc(CN3CCCC3c3noc(C4CC4)n3)o2)C1` (stereo not drawn), the INHIBITION was found to be 21.43%. Take `COCCC1CN(Cc2cn(CCC(N)=O)c3ccccc23)CCO1` (stereo not drawn): the INHIBITION is 26.22%. For `FC(F)(F)c1nc(NC2CCCCC2)c2ccccc2n1`, the INHIBITION came out at 52.43%. The figure for `Cc1noc(C)c1CN1C(=O)[C@@H]2CC[C@H]1CN(Cc1cccnc1N)C2` is 31.38%. As to `Cn1cc(CN2CCO[C@H]3CN(Cc4ccsc4)C[C@H]32)cn1`, the INHIBITION was 1.88%.

For `CCOc1ccc2[nH]c(=O)c(CN3CCCC3c3ccccn3)cc2c1` (stereo not drawn), the INHIBITION was -97.01%.

Turning to `Cc1ccc(C(=O)NCCCNS(C)(=O)=O)cc1-n1cccc1`, the INHIBITION came out at 54.49%. As to `CC(C)(C)c1coc([C@@H]2COCCN2Cc2ccccc2)n1`, the INHIBITION was found to be 18.4%. The same measure for `COCCCNC(=O)CN(C)C(=O)c1cc(C)ccc1N(C)C(C)C`: -61.5%; for `CC1CCC(NC(=O)Nc2ccc(CC(=O)N(C)C)cc2)CC1` (stereo not drawn): 35.5%; for `Cc1nccn1C1CCCN(C(=O)c2sccc2-n2cnnn2)C1` (stereo not drawn): -13.92%. The same measure for `CC(NC(N)=O)C(=O)N1CCCN(Cc2nccn2C(C)C)CC1` (stereo not drawn): -7.5%. The figure for `CCCC(=O)NC1CCCN(Cc2cccs2)C1` (stereo not drawn) is 53.65%. For the compound `Cn1ncc(C(=O)OCC2CC(=O)N(c3ccccc3)C2)c1C(F)F` (stereo not drawn), the INHIBITION is listed as 26.62%.

The record behind these values is ChEMBL document CHEMBL4513216, “Probing the Open Global Health Chemical Diversity Library for Multistage-Active Starting Points for Next-Generation Antimalarials” (ACS Infect Dis, 2020).
